Results with a measured potency or affinity are listed apart. Activity calls are given as the source filed them.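 How the source made its calls: active means fitted half-maximal dose no more than twice the top valid tested dose, for compounds that lower signal; inconclusive means fit invalid, or curve flat with activity between -70 and -30; inactive means potency past limit, curve flat within ±30, or signal increasing.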

The target of the assay is NAD-dependent protein deacylase sirtuin-5, mitochondrial (Homo sapiens) (UniProt Q9NXA8). Put plainly: SIRT5 deacylase inhibitors, dose response, biochemical, fluorescence imaging, cherry-pick, set 6 (AID 720597).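 Further: lower AMC signal can also come from blocking the trypsin step.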 Conditions: Purified SirT5, succinyl-peptide-AMC/trypsin fluorescence; series mostly up to 15 µM.
Sequence of NAD-dependent protein deacylase sirtuin-5, mitochondrial (Homo sapiens) (Q9NXA8 whole entry, looked up): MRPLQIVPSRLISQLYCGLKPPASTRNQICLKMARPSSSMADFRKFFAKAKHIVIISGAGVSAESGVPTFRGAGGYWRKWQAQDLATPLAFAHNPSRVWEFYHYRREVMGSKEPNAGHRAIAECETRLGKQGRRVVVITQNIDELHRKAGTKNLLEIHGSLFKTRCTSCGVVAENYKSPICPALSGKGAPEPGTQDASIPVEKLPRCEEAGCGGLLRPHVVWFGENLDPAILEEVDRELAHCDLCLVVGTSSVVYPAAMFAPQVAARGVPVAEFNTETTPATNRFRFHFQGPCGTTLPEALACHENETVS
Take `COCC(=O)N1C[C@@H](C)[C@@H](OC)CN(C)C(=O)c2ccc(NC(=O)c3cc(C)on3)cc2OC[C@@H]1C`: the outcome was inactive.

For `C[C@H]1CN([C@@H](C)CO)S(=O)(=O)c2ccc(C#Cc3cccc(F)c3)cc2O[C@@H]1CN(C)S(=O)(=O)c1ccccc1F`, the call was inactive.

Take `COc1ccc(S(=O)(=O)N(C)C[C@H]2Oc3ncc(/C=C/c4ccccc4)cc3C(=O)N([C@H](C)CO)C[C@@H]2C)cc1`: the call was inactive.

In the case of `Cc1ccc(-c2cnc3c(c2)C(=O)N([C@@H](C)CO)C[C@H](C)[C@@H](CN(C)C(=O)c2cccnc2)O3)cc1`, the compound was classed as inactive.

Turning to `C[C@@H]1CN([C@@H](C)CO)C(=O)c2cccc(NC(=O)c3ccncc3)c2O[C@H]1CN(C)Cc1ccccc1`, the result was inactive.

With `C[C@@H]1CN([C@@H](C)CO)S(=O)(=O)c2ccc(C#CC(C)(C)O)cc2O[C@H]1CN(C)Cc1ccc(F)cc1`, the outcome was inactive.

With `C[C@@H]1CN([C@H](C)CO)C(=O)c2c(c3ccccc3n2C)-c2ccccc2CO[C@H]1CN(C)Cc1cccc2c1OCCCO2`, the compound was called inactive.

In the case of `C[C@H]1CN([C@@H](C)CO)C(=O)c2c(c3ccccc3n2C)-c2ccccc2CO[C@H]1CN(C)Cc1ccccc1`, the compound was classed as inactive.

With `CO[C@H]1CN(C)C(=O)c2cc(NC(=O)NC3CCCCC3)ccc2OC[C@H](C)N(CCc2ccccc2)C[C@@H]1C`, the compound was classed as inactive.

Consider `C[C@@H]1CN([C@@H](C)CO)S(=O)(=O)c2ccc(/C=C/c3ccccc3)cc2O[C@@H]1CN(C)C(=O)NC1CCCC1`, for which the outcome was inactive.

Turning to `COc1ccc(S(=O)(=O)Nc2ccc3c(c2)C(=O)N([C@@H](C)CO)C[C@@H](C)[C@H](CN(C)Cc2ccc(-c4ccccc4)cc2)O3)cc1`, the compound was called inactive.

Regarding `C[C@H]1CN([C@@H](C)CO)C(=O)Cc2cc(NC(=O)Nc3ccc(C(F)(F)F)cc3)ccc2O[C@H]1CN(C)Cc1ccc(C(=O)Nc2ccccc2N)cc1`, the outcome was inactive.

`C[C@H]1CN([C@@H](C)CO)S(=O)(=O)c2ccc(C#CC3CC3)cc2O[C@@H]1CN(C)Cc1ccc(F)cc1`: the compound was classed as inactive.

In the case of `O=C(C[C@H]1CC[C@H](NC(=O)C2CCC2)[C@H](CO)O1)NCc1ccccc1Cl`, the outcome was inactive.

Regarding `COc1cccc(S(=O)(=O)N(C)C[C@@H]2Oc3cc(C4=CCCCC4)ccc3S(=O)(=O)N([C@@H](C)CO)C[C@H]2C)c1`, the compound was called inactive.

With `CO[C@H](CN(C)Cc1nccs1)[C@@H](C)CN([C@@H](C)CO)S(=O)(=O)c1ccc(C)cc1`, the result was inactive.

`COc1ccc(S(=O)(=O)N(C)C[C@@H]2OCCCC[C@H](C)Oc3ccc(NS(=O)(=O)c4ccc(F)cc4)cc3C(=O)N([C@H](C)CO)C[C@H]2C)cc1`: the outcome was inactive.

With `C[C@H]1CN([C@@H](C)CO)S(=O)(=O)c2ccc(C#CC3CC3)cc2O[C@@H]1CN(C)C(=O)Cc1ccncc1`, the result was inactive.

For `C[C@H]1CN([C@@H](C)CO)C(=O)c2cccc(NS(=O)(=O)c3cn(C)cn3)c2O[C@H]1CN(C)Cc1ccc(Oc2ccccc2)cc1`, the compound was classed as inactive.

On to `C[C@@H]1CN([C@@H](C)CO)C(=O)c2cc(NC(=O)Cc3ccccc3)ccc2O[C@@H]1CN(C)Cc1ccc(Oc2ccccc2)cc1`, for which the compound was called inactive.

As to `C[C@H](O)C#Cc1ccc2c(c1)O[C@H](CN(C)Cc1ccc(-c3ccccc3)cc1)[C@H](C)CN([C@H](C)CO)S2(=O)=O`, the call was inactive.

Take `Cc1noc(C)c1NC(=O)Nc1ccc2c(c1)C(=O)N([C@H](C)CO)C[C@H](C)[C@@H](CN(C)C(=O)Nc1ccc(C(F)(F)F)cc1)OCCCC[C@H](C)O2`: the call was inactive.

For the compound `O=C(Cc1ccncc1)N[C@H]1CC[C@H](CCn2cc(-c3ccccc3F)nn2)O[C@@H]1CO`, the result was inactive.

Turning to `COCC(=O)N(C)C[C@H]1[C@H](c2ccccc2)[C@@H](CO)N1C(=O)Cc1ccncc1`, the call was inactive.

As to `O=S(=O)(c1ccc(F)cc1)N1CCCCN2[C@@H](CO)[C@@H](c3ccc(C#CC4CCCC4)cc3)[C@@H]2C1`, the result was inactive.

As for `C[C@H](O)C#Cc1ccc2c(c1)O[C@@H](CN(C)Cc1ccc(-c3ccccc3)cc1)[C@H](C)CN([C@H](C)CO)S2(=O)=O`, the compound was called inactive.

As for `O=C(NCC[C@@H]1CC[C@H](NS(=O)(=O)c2cccc(F)c2)[C@H](CO)O1)C1CCOCC1`, the result was inactive.

On to `C[C@@H]1CN([C@H](C)CO)C(=O)c2cc(NC(=O)Cc3ccccc3)ccc2O[C@@H]1CN(C)Cc1ccc(Oc2ccccc2)cc1`, for which the result was inactive.

On to `COc1ccc(NC(=O)Nc2ccc3c(c2)C(=O)N([C@@H](C)CO)C[C@H](C)[C@H](CN(C)Cc2ccc(Cl)c(Cl)c2)O3)cc1`, for which the call was inactive.

As to `COc1ccc(S(=O)(=O)Nc2ccc3c(c2)CC(=O)N([C@@H](C)CO)C[C@@H](C)[C@H](CN(C)CC2CCCCC2)O3)cc1`, the call was inactive.

The record behind these values is PubChem BioAssay AID720597 (Broad Institute, 2013).
